Compound activity as filed in PubChem BioAssay.
The list is not random: actives were taken first. Their share in the collection is about 1.3%.
Spn DPM-DC inh – blocks S. pneumoniae diphosphomevalonate decarboxylase | purified DPM-DC, PK/LDH coupled NADH fluorescence | actives 0.49% (n = 65,000) | calls only at 10 µM | AID 556;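 active = the 320 compounds with the highest percent inhibition in the single-dose primary screen, excluding strongly autofluorescent ones, cut at about 32% in these data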;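 also: kinetic rate of NADH fluorescence loss reporting ADP formed by the decarboxylase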
MK inhibit – inhibitors of Streptococcus pneumoniae mevalonate kinase; purified MK, PK/LDH-coupled NADH absorbance 340 nm; inhibition, % at 10 µM; actives 0.48% (n = 65,000);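 active = ranked among the strongest by inhibition in the single 10 µM screen, a fixed top-ranked set picked for dose follow-up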
Spn PMK inh – S. pneumoniae PMK inhibition; AID 539; purified PMK, PK/LDH-coupled NADH absorbance 340 nm; actives 0.49% (n = 65,000); inhibition, % at 10 µM;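 active = top-ranked compounds by inhibition in the single 10 µM screen, taking a fixed number of the strongest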;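 also: 0% = full reaction with DMSO carrier and 100% = background rate without enzyme reaction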
NADH coupling – inhibition of NAD/NADH coupling enzymes, library profiling | actives 0.02% (n = 65,000) | AID 774 | coupled PK/LDH NADH assays, four targets | IC50, µM (doses to about 10 µM), for inactives: top-dose inhibition;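 active = single-dose screening hits from any of four coupled enzyme assays that gave an IC50 when retested across doses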;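 also: the DPM-DC format reads NADH fluorescence rather than 340 nm absorbance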
* hit, by the source's call.

What do the screens show for `O=c1c(-c2ccc(F)cc2)coc2cc(O)ccc12`?
MK inhibit: 9.0; Spn PMK inh: 0.0; NADH coupling: 5.0%

What do the screens show for `Cc1ccc(NC2=NC(c3ccco3)n3c(nc(C)cc3=O)N2)c(C)c1` (stereo not drawn)?
Spn DPM-DC inh: inactive; MK inhibit: 4.0; Spn PMK inh: 6.0; NADH coupling: 3.0%

Results for CCOc1ccc(-c2nnc(SCC(=O)N3CCN(c4ccccc4)CC3)o2)cc1 ?
Spn DPM-DC inh: inactive; MK inhibit: 11.0; Spn PMK inh: 26.0*; NADH coupling: 4.0%

What do the screens show for `CCOC(=O)C1=C(C)Nc2ccccc2N=C1NC(=O)CCCN1C(=O)c2ccccc2C1=O`?
Spn DPM-DC inh: inactive; MK inhibit: 2.0; Spn PMK inh: 27.0*; NADH coupling: 10.0%

Results for Clc1ccccc1OCCN1CCCCC1 ?
Spn DPM-DC inh: inactive; MK inhibit: 41.0*; Spn PMK inh: 11.0; NADH coupling: 17.0%

What do the screens show for `COc1cc(NC(=O)c2ccc3c(c2)OCO3)c2ncccc2c1`?
Spn DPM-DC inh: active; MK inhibit: 5.0; Spn PMK inh: 7.0; NADH coupling: 19.0%

How did CCn1c(CC(C)C)n[nH]c1=S do in these assays?
Spn DPM-DC inh: inactive; MK inhibit: 44.0*; Spn PMK inh: 3.0; NADH coupling: 16.0%

Results for CCN1CCN(CCCNC(=O)c2cn(CCOC)c(=O)c3c2c2ccccc2n3C)CC1 ?
Spn DPM-DC inh: inactive; MK inhibit: 1.0; Spn PMK inh: 6.0; NADH coupling: 4.0%

What do the screens show for `COc1ccc2c(c1)C(C)=CC(C)(C)N2C(=O)CSc1nnc(-c2ccc(C)cc2)o1`?
Spn DPM-DC inh: inactive; MK inhibit: 9.0; Spn PMK inh: 12.0; NADH coupling: 2.0%

What do the screens show for `COC(=O)c1ccccc1NC(=O)C12CCC(C)(C(=O)O1)C2(C)C` (stereo not drawn)?
Spn DPM-DC inh: inactive; MK inhibit: 0.0; Spn PMK inh: 0.0; NADH coupling: 1.0%

What do the screens show for `N#Cc1cc2c(nc1SCc1cccnc1)CCCCC2`?
Spn DPM-DC inh: inactive; MK inhibit: 8.0; Spn PMK inh: 0.0; NADH coupling: 3.0%

How did CCOC(=O)C1CCN(Cc2ccc(N(C)C)cc2)CC1 do in these assays?
Spn DPM-DC inh: inactive; MK inhibit: 43.0*; Spn PMK inh: 0.0; NADH coupling: 14.0%

How did CC(O)COc1ccc(/C(=N/O)c2ccccc2)cc1 (stereo not drawn) do in these assays?
Spn DPM-DC inh: active; MK inhibit: 18.0; Spn PMK inh: 0.0; NADH coupling: 22.0%

What do the screens show for `Cc1cc(=O)n2[nH]c(-c3ccccc3Cl)cc2n1`?
Spn DPM-DC inh: inactive; MK inhibit: 0.0; Spn PMK inh: 25.0*; NADH coupling: 8.0%

What do the screens show for `COc1ccc(-c2coc3cc(O)ccc3c2=O)cc1OC`?
Spn DPM-DC inh: active; MK inhibit: 0.0; Spn PMK inh: 17.0; NADH coupling: 16.0%

Results for Cc1nc2oc3c(NCC4CCCO4)ncnc3c2c2c1COC(C)(C)C2 (stereo not drawn) ?
Spn DPM-DC inh: active; MK inhibit: 0.0; Spn PMK inh: 2.0; NADH coupling: 12.0%

What do the screens show for `CN1CC(=O)NC1=NC(=O)c1cc(F)c(F)cc1Cl`?
Spn DPM-DC inh: inactive; MK inhibit: 0.0; Spn PMK inh: 23.0; NADH coupling: 8.0%

How did Cc1sc2nc3c(C(=O)N4CCN(c5ncccn5)CC4)cccn3c(=O)c2c1C do in these assays?
Spn DPM-DC inh: inactive; MK inhibit: 1.0; Spn PMK inh: 11.0; NADH coupling: 4.0%

What do the screens show for `O=c1cccccc1NCc1ccccc1`?
Spn DPM-DC inh: active; MK inhibit: 5.0; Spn PMK inh: 1.0; NADH coupling: 13.0%

What do the screens show for `CC1CCN(S(=O)(=O)c2ccc(NC(=O)CN3CCN(C)CC3)cc2)CC1`?
Spn DPM-DC inh: inactive; MK inhibit: 48.0*; Spn PMK inh: 13.0; NADH coupling: 20.0%

Results for CCOC(=O)c1cc2c(=O)n3ccccc3nc2n(C(C)C)c1=NC(=O)c1ccncc1 ?
Spn DPM-DC inh: active; MK inhibit: 8.0; Spn PMK inh: 4.0; NADH coupling: 15.0%

How did COc1cc(Cl)ccc1NC(=O)COc1ccccc1C(=O)N1CCN(c2ccc(O)cc2)CC1 do in these assays?
Spn DPM-DC inh: inactive; MK inhibit: 0.0; Spn PMK inh: 16.0; NADH coupling: 5.0%

Results for Cc1ccc(-n2c(Cc3cccn3C)nnc2SCC(=O)NCc2ccco2)cc1 ?
Spn DPM-DC inh: inactive; MK inhibit: 7.0; Spn PMK inh: 7.0; NADH coupling: 5.0%

What do the screens show for `CCn1c(CCn2ccnc2C)n[nH]c1=S`?
Spn DPM-DC inh: inactive; MK inhibit: 10.0; Spn PMK inh: 6.0; NADH coupling: 5.0%

How did COc1cccc(OCCCCN2CCCCC2)c1 do in these assays?
Spn DPM-DC inh: inactive; MK inhibit: 55.0*; Spn PMK inh: 0.0; NADH coupling: 19.0%

Results for Cc1nc2ncnn2c(N2CCCC(C(=O)Nc3ccc4c(c3)CCC4)C2)c1C (stereo not drawn) ?
Spn DPM-DC inh: inactive; MK inhibit: 15.0; Spn PMK inh: 0.0; NADH coupling: 5.0%

How did Cc1nnc(SCc2ccccc2)n1N do in these assays?
Spn DPM-DC inh: inactive; MK inhibit: 4.0; Spn PMK inh: 26.0*; NADH coupling: 4.0%

Results for CCOc1cc(C)c(Cl)cc1S(=O)(=O)NCC1CCCO1 (stereo not drawn) ?
Spn DPM-DC inh: inactive; MK inhibit: 8.0; Spn PMK inh: 0.0; NADH coupling: 3.0%

How did N#CC(C(=O)NC1CC1)c1nc2ccccc2nc1N1CCCC1 (stereo not drawn) do in these assays?
Spn DPM-DC inh: inactive; MK inhibit: 0.0; Spn PMK inh: 16.0; NADH coupling: 9.0%

What do the screens show for `N#CCCSc1ccccc1NC(=O)c1ccc(S(=O)(=O)N2CCCC2)cc1`?
Spn DPM-DC inh: inactive; MK inhibit: 10.0; Spn PMK inh: 15.0; NADH coupling: 8.0%

What do the screens show for `O=C(Cn1c(CN2CCCCC2)nc2ccccc2c1=O)NCc1ccco1`?
Spn DPM-DC inh: inactive; MK inhibit: 18.0; Spn PMK inh: 9.0; NADH coupling: 9.0%

How did COc1ccc(CSc2nnc(C)n2N)cc1 do in these assays?
Spn DPM-DC inh: inactive; MK inhibit: 10.0; Spn PMK inh: 14.0; NADH coupling: 8.0%
